This is a sample that favours compounds with a hit; in the whole collection about 11% have one here.
G9a inh = qHTS Assay for Inhibitors of Histone Lysine Methyltransferase G9a | G9a H3K9 monomethylation, AlphaScreen, 2 h | AID 504332, 2011 | Potency, µM (titrated, usually from 102 µM), inactives show at the top dose activity, negative = inhibition, usual class: inhibitors | 8.8% of 350,000 active; further: potency means the concentration at half of the fitted maximal effect; on the % scale 0 is the no-effect control and ±100 the full control effect; nearly all actives have a fitted effect of over 75% in size
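G9a (20 nM) preincubated 15 min RT with compounds, then 500 nM biotinylated H3K9 peptide and 20 uM SAM added; 2 h RT reaction. Monomethyl-H3K9 product detected by AlphaScreen with anti-H3K9me1 antibody, streptavidin donor and anti-rabbit IgG acceptor beads.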
PI5P4Ka inh = qHTS for Inhibitors of phosphatidylinositol 5-phosphate 4-kinase (PI5P4K). PI5P4Kalpha enzyme, ADP-Glo luminescence, 60 min; stronger effect = lower value. 1.2% of 330,000 active. Phosphatidylinositol 5-phosphate 4-kinase type-2 alpha (Homo sapiens), P48426. max response, %; active means max response of -50% or lower; inconclusive means between -30% and -50%; inactive means -30% or higher; further: value at the top dose of about 77 µM; on the % scale 0 is the no-effect control and ±100 the full control effect
Target sequence (P48426 whole entry, looked up): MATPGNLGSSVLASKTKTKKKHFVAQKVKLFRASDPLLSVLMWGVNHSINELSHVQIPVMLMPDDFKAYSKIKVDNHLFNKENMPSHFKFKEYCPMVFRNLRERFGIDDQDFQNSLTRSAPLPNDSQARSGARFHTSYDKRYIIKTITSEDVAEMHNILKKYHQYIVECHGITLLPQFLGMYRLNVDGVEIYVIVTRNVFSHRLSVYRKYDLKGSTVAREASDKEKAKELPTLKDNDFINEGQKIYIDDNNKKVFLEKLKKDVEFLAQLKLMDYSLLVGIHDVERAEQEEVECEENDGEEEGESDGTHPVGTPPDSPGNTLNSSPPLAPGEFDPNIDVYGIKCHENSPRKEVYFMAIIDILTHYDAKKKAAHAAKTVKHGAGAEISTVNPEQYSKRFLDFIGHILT
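Human PI5P4Kalpha with substrate in 0.038 M HEPES pH 7.4, 0.28 mM EGTA, 0.1% CHAPS, 5% DMSO; reaction started with 5 microM ATP (final), 60 min at room temperature. ADP formed read by ADP-Glo luminescence.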
HP1b binding inh = HTS for Inhibitors of HP1-beta Chromodomain Interactions with Methylated Histone Tails. Chromobox protein homolog 1 (Homo sapiens), P83916. AlphaScreen HP1-beta / biotin-H3K9me3 peptide binding. Potency, µM (highest dose often 114 µM), for the others: top-dose activity change, negative = inhibition, usual class: inhibitors. 0.56% of 390,000 active. AID 540317, 2011; further: potency means the concentration at half of the fitted maximal effect; nearly all actives have a fitted effect of over 70% in size
Target sequence (P83916 whole entry, looked up): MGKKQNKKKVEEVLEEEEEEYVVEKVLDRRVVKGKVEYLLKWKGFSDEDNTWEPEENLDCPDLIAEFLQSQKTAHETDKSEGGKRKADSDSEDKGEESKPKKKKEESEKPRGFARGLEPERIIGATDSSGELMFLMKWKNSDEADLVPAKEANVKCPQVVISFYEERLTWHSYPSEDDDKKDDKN
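HP1-beta protein (50 nM final) preincubated 30 min at room temperature with biotinylated H3(1-18)K9me3 peptide (50 nM) in PBS pH 7.4, 0.01% Tween-20, then compound added for 30 min. AlphaScreen streptavidin donor/nickel chelate acceptor beads (10 ug/mL final), 30 min dark, luminescence read.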
BAZ2B block = qHTS Assay for Inhibitors of BAZ2B. Bromodomain adjacent to zinc finger domain protein 2B (Homo sapiens), Q9UIF8. AlphaScreen BAZ2B-H3K14Ac peptide displacement. Potency, µM (doses to about 114 µM), inactives show top-dose activity change, negative = inhibition, usual class: inhibitors. 4.4% of 360,000 active; further: potency means the concentration at half of the fitted maximal effect; on the % scale 0 is the no-effect control and ±100 the full control effect; nearly all actives have a fitted effect of over 60% in size
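AlphaScreen displacement: compounds (up to 110uM) incubated 30 min at room temperature with a preformed 50 nM BAZ2B/50 nM biotinylated H3K14Ac peptide complex in PBS pH 7.4 with Tween-20. Donor and acceptor beads at 10 ug/mL final added, 20 min light-protected before reading.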
L3MBTL1 block = qHTS Assay for the Inhibitors of L3MBTL1. Lethal(3)malignant brain tumor-like protein 1 (Homo sapiens), Q9Y468. AlphaScreen L3MBTL1–H3K9me1 peptide binding. Potency, µM (doses to about 57.1 µM), inactives show at the top dose activity, negative = inhibition, usual class: inhibitors. AID 485360, 2010. 0.66% of 230,000 active; further: potency means the concentration at half of the fitted maximal effect; on the % scale 0 is the no-effect control and ±100 the full control effect; nearly all actives have a fitted effect of over 60% in size
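First, the protein-peptide complex forms for 30 min at room temperature (L3MBTL1 50 nM, biotinylated H3K9me1 peptide 75 nM). Next, compounds are pin-transferred and incubated 30 min. Finally, AlphaScreen beads are added and read after 30 min.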
JMJD2A Tudor = qHTS Assay for Inhibitors of JMJD2A-Tudor Domain; AlphaScreen JMJD2A-Tudor / H3K4me3 peptide binding; Potency, µM (series often up to 114 µM), for inactives: at the highest dose activity change, negative = inhibition, usual class: inhibitors; 4.4% of 390,000 active; AID 504339, 2011; further: potency means the concentration at half of the fitted maximal effect; on the % scale 0 is the no-effect control and ±100 the full control effect; nearly all actives have a fitted effect of over 50% in size
* hit, by the source's call; [ ] = dose if it differs, or a comment. Unless noted, the call rests on the fitted dose curve; in most records, active means well fitted inhibition curve with a large enough effect; inconclusive means small, poorly fitted or top-dose-only effect; inactive means no such curve, though single readings can be large or run the other way.

What do the screens show for `CCCn1cnc2cc(NCc3cccc(OC)c3)ccc21`?
G9a inh: -4%[12.7 µM]; HP1b binding inh: -23%; BAZ2B block: inconclusive; L3MBTL1 block: -15%; JMJD2A Tudor: inconclusive

How did NC(=O)CN(C/C=C/c1ccccc1)C/C=C/c1ccccc1 do in these assays?
PI5P4Ka inh: 2; HP1b binding inh: inconclusive; BAZ2B block: inconclusive; L3MBTL1 block: -4%; JMJD2A Tudor: 20µM*

How did COc1ccc(-c2[nH]c3ccccc3c2SCCNC(=O)c2cc(OC)c(OC)c(OC)c2)cc1 do in these assays?
G9a inh: inconclusive; HP1b binding inh: 13%; BAZ2B block: inconclusive; JMJD2A Tudor: inconclusive

How did Cc1ccc(-c2nc(N)s[n+]2-c2ccccc2)cc1 do in these assays?
G9a inh: 5µM*; PI5P4Ka inh: -80*; HP1b binding inh: inconclusive; BAZ2B block: 51%; L3MBTL1 block: 22%; JMJD2A Tudor: 28µM*

Results for Cc1cc(C)n(-c2cc(-n3nc(C)cc3C)ncn2)n1 ?
G9a inh: inconclusive; PI5P4Ka inh: -3; HP1b binding inh: 47%; BAZ2B block: 7%; L3MBTL1 block: 3%; JMJD2A Tudor: -1%

Results for COc1ccc(NC(=O)c2oc3ccccc3c2NC(=O)Cc2ccc(F)cc2)c(OC)c1 ?
G9a inh: -19%[59 µM]; HP1b binding inh: 44%; BAZ2B block: 3%; JMJD2A Tudor: -4%

How did Cc1coc2c(C)c3oc(=O)c(CCC(=O)N[C@@H](C)C(=O)N[C@@H](Cc4ccccc4)C(=O)O)c(C)c3cc12 do in these assays?
PI5P4Ka inh: 4; HP1b binding inh: -22%; BAZ2B block: inconclusive; JMJD2A Tudor: 89µM*

Results for Cc1cccc(N2CCN(C(=O)c3cnn(-c4ccccc4Cl)c3C3CCN(C(=O)OC(C)(C)C)CC3)CC2C)c1 (configuration not stated) ?
G9a inh: inconclusive; HP1b binding inh: -22%; BAZ2B block: -2%[57.1 µM]; JMJD2A Tudor: -34%

Results for CCN(CC)S(=O)(=O)c1ccc(NC2c3ccccc3C(=O)N2Cc2ccc3c(c2)OCO3)cc1 (configuration not stated) ?
G9a inh: 40µM*; PI5P4Ka inh: 7; HP1b binding inh: 14%; BAZ2B block: 0%; JMJD2A Tudor: -18%

What do the screens show for `CCN(CC)C(=O)Cn1c(SCC(=O)Nc2ccc(F)cc2)nc2ccccc21`?
G9a inh: 2%[59 µM]; HP1b binding inh: 15%; BAZ2B block: -8%; JMJD2A Tudor: -10%

Results for CC(=O)c1cccc(NC(=O)c2noc3c2CSc2ccccc2-3)c1 ?
G9a inh: -32%[59 µM]; HP1b binding inh: 38%; BAZ2B block: 3%; JMJD2A Tudor: 8%

What do the screens show for `CCN1CCN(c2ccc(S(=O)(=O)N3CCCCC3)cc2NC(=O)CC(C)c2ccccc2)CC1` (configuration not stated)?
G9a inh: 50µM*; PI5P4Ka inh: -5; HP1b binding inh: -1%; BAZ2B block: -8%; L3MBTL1 block: -1%; JMJD2A Tudor: -29%

What do the screens show for `Cc1ccccc1-c1noc(CSc2nnc(Cc3ccccc3)n2-c2ccc(F)cc2)n1`?
G9a inh: 9%[59 µM]; HP1b binding inh: 28%; BAZ2B block: -3%; JMJD2A Tudor: -21%

Results for N#CCc1ccc(NC(=O)c2ccc(S(=O)(=O)N3CCOCC3)cc2)cc1 ?
G9a inh: 9%; PI5P4Ka inh: -8; HP1b binding inh: 43%; BAZ2B block: 0%; JMJD2A Tudor: -12%

What do the screens show for `COc1ccc(N2C(=O)NC(=O)C2=O)cc1`?
G9a inh: inconclusive; PI5P4Ka inh: 0; HP1b binding inh: -14%; BAZ2B block: -2%; JMJD2A Tudor: -18%

What do the screens show for `CCC(=O)NC(c1ccc(OC)cc1)c1cc(Cl)c2cccnc2c1O` (configuration not stated)?
G9a inh: -1%; PI5P4Ka inh: -5; HP1b binding inh: 46%; BAZ2B block: -5%; L3MBTL1 block: 4%; JMJD2A Tudor: -15%

What do the screens show for `Cc1[nH]n2c(=O)cc(-c3ccc(Cl)cc3)nc2c1-c1ccccc1`?
G9a inh: 4%[59 µM]; HP1b binding inh: -4%; BAZ2B block: 32µM*; JMJD2A Tudor: inconclusive

How did COc1cc(C(CCN2CCOCC2)c2c(OC)cc(OC)c3c(-c4ccccc4)cc(=O)oc23)cc(OC)c1OC (configuration not stated) do in these assays?
G9a inh: inconclusive; PI5P4Ka inh: -6; HP1b binding inh: -20%; L3MBTL1 block: -8%; JMJD2A Tudor: 79µM*

How did COc1ccccc1-c1ccc(/C=C2\C=CC(=O)O2)o1 do in these assays?
G9a inh: inconclusive; PI5P4Ka inh: -27; HP1b binding inh: -27%; BAZ2B block: 50µM*; L3MBTL1 block: -17%; JMJD2A Tudor: inconclusive

What do the screens show for `CN(C)[C@H]1C(=O)C(C(=O)NCN2CCCC2)=C(O)[C@]2(O)C(=O)C3=C(O)c4c(O)cccc4[C@](C)(O)[C@H]3C[C@H]12`?
G9a inh: 1.6µM*

Results for C(=N\NC1=Nc2cccc3cccc1c23)/c1cccnc1 ?
G9a inh: inconclusive; PI5P4Ka inh: -9; HP1b binding inh: -31%; BAZ2B block: 40µM*; L3MBTL1 block: -6%; JMJD2A Tudor: inconclusive

How did CCOC(=O)c1ccc2c(c1)N(Cc1ccc(F)cc1Cl)C(=O)c1ccccc1S2(=O)=O do in these assays?
G9a inh: 7%[59 µM]; HP1b binding inh: 64%; BAZ2B block: 4%; JMJD2A Tudor: -6%

Results for O=S(=O)(Nc1cccc(-c2ccc(N3CCCC3)nn2)c1)c1ccccc1C(F)(F)F ?
G9a inh: -2%[59 µM]; HP1b binding inh: 10%[57 µM]; BAZ2B block: 2%; JMJD2A Tudor: -13%

How did CN(C)S(=O)(=O)c1cccc(C(=O)OCC(=O)Nc2ccccc2OC(F)F)c1 do in these assays?
G9a inh: 10%; PI5P4Ka inh: -3; HP1b binding inh: inconclusive; BAZ2B block: 6%; L3MBTL1 block: 2%; JMJD2A Tudor: 79µM*

How did Nc1nc(CSC(=S)N2CCN(c3ccccc3)CC2)nc(Nc2ccc(F)cc2)n1 do in these assays?
G9a inh: inconclusive; PI5P4Ka inh: 2; HP1b binding inh: inconclusive; BAZ2B block: inconclusive; L3MBTL1 block: -14%; JMJD2A Tudor: 56µM*
